Rows were chosen to be rich in hits. Some 13% of all compounds tested hit in one or more screens of this group.
USP17 block = inhibitors of human USP17 deubiquitinase | inhibition, % at 50 µM | AID 1645855 | actives 6.5% (n = 47,000) | purified USP17, Ub-rhodamine cleavage fluorescence, 3 h
Target sequence (A8MUK1 whole entry, looked up): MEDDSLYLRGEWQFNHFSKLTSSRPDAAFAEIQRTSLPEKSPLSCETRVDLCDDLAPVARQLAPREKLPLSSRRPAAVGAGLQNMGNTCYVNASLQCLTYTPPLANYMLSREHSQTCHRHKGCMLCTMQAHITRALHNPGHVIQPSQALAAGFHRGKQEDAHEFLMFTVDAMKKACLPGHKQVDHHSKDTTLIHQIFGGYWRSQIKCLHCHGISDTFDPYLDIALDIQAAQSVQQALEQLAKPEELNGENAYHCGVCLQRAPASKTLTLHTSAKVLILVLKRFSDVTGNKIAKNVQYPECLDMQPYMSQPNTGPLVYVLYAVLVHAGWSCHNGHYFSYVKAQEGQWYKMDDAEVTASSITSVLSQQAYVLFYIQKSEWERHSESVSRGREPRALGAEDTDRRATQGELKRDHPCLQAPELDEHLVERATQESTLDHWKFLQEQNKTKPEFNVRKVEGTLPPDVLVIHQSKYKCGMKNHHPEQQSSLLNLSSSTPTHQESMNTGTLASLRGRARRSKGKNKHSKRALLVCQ
USP8 inh = inhibitors of human USP8 deubiquitinase | P40818 | inhibition, % at 20 µM | purified USP8, Ub-rhodamine cleavage fluorescence, 30 min | actives 4.2% (n = 47,000) | AID 1645853
USP30 inh = blocks human USP30 ubiquitin-rhodamine cleavage; purified USP30, Ub-rhodamine cleavage fluorescence; actives 5.3% (n = 47,000); inhibition, % at 25 µM; Q70CQ3
OTUD3 inh = human OTUD3 deubiquitinase inhibition | Q5T2D3 | purified OTUD3, Ub-rhodamine fluorescence, 2 h | inhibition, % at 25 µM | actives 0.7% (n = 47,000) | AID 1645858
USP28 inh = human USP28 deubiquitinase inhibition; Q96RU2; actives 3% (n = 47,000); purified USP28, Ub-rhodamine cleavage fluorescence, 30 min; AID 1645857; inhibition, % at 25 µM
USP10 inh = inhibitors of human USP10 deubiquitinase; Q14694; purified USP10, Ub-rhodamine fluorescence, 60 min; inhibition, % at 20 µM; actives 1.1% (n = 47,000)
An asterisk follows results filed as active; . = not tested or not shown. Cut-off read from the data, not from the text of the source: active = inhibition above about 30%; inactive = the rest.

SMILES | USP17 block | USP8 inh | USP30 inh | OTUD3 inh | USP28 inh | USP10 inh
COc1cc2ccccc2cc1C(=O)NCc1ccccc1 | 17 | 7 | 27 | 19 | 26 | 8
O=c1c2c(-c3ccccc3)csc2ncn1Cc1ccc2c(c1)OCO2 | 6 | 1 | 17 | 4 | 40* | 7
O=C(CCCc1c[nH]c2ccccc12)Nc1ccc2c(c1)OCCO2 | -35 | 6 | -20 | -14 | 75* | 2
CCOCCCn1c(SCC(=O)Nc2ccccc2C(F)(F)F)nc2ccccc2c1=O | 44* | 0 | 55* | 8 | 18 | 3
COc1ccc(C(=O)c2c[nH]c(C(=O)NCCCn3ccnc3)c2)cc1 | 18 | 21 | 33* | 15 | 14 | 4
O=c1[nH]c(=O)n(Cc2ccccc2)c2c1CN(CCc1ccccc1)CN2 | 35* | 19 | 36* | 25 | 15 | 16
CN(Cc1ccccc1Cl)C(=O)c1cccc(S(=O)(=O)N2CCc3ccccc32)c1 | -8 | -36 | 22 | 13 | 13 | 12
O=C(NCCN1CCOCC1)c1[nH]nc2c1CCc1ccccc1-2 | -3 | -3 | -1 | -2 | 17 | 1
CC(=O)N1CCc2cc(S(=O)(=O)NC(Cc3ccccc3)C(=O)Nc3cccc(Cl)c3C)ccc21 (centres undefined) | 36* | 47* | 67* | 38* | 70* | 55*
COCCn1c(C(=O)Nc2ccccc2Cl)cc2c(=O)n(C)c(=O)n(C)c21 | 36* | -10 | -3 | -11 | -10 | 2
C[C@@H]1OC2=C(C(=O)c3cccc(O)c3C2=O)[C@H](O)[C@@H]1O | 80* | 63* | 6 | 67* | 71* | 49*
NC(=O)C1(N2CCCCC2)CCN(C(=O)c2[nH]nc3c2CCc2ccccc2-3)CC1 | 59* | 87* | 0 | -11 | 11 | -5
CC(NC(=O)c1ccccc1)c1nc(-c2ccc(S(=O)(=O)N3CCCC3)cc2)no1 (centres undefined) | 43* | 12 | 17 | 12 | 16 | 13
Nc1ncnc2c1ncn2[C@@H]1CCC[C@@H](NCc2ccccc2)[C@H]1O | 0 | -3 | 5 | 2 | 2 | -1
O=C(Cn1c(=O)n(Cc2ccc(C(=O)NCc3ccco3)cc2)c(=O)c2ccccc21)Nc1ccc2c(c1)OCCO2 | 81* | 74* | 48* | 28 | 58* | 41*
CC(=O)Nc1ccc(C)n(CC(=O)NC2CCCCC2)c1=O | . | -6 | -14 | -9 | -18 | -3
CC(C)CCNC(=O)c1ccc2ccnc(N3CCN(c4ccccc4F)CC3)c2c1 | 19 | 67* | -35 | -20 | -15 | -8
CCc1ccc(NC(=O)CCNc2cc(C)nc3nc(-c4cccnc4)nn23)cc1 | 34* | -2 | -47 | -14 | -42 | -3
Cc1ccccc1C(=O)N1CCCN(C)c2nc3ccccc3nc21 | -104 | -27 | -302 | -66 | -81 | -8
CC1CCN(C(CNC(=O)c2cc(-c3cccs3)on2)c2ccco2)CC1 (centres undefined) | -138 | -17 | -193 | -83 | -37 | -2
Cc1cc(C)cc(N2CCCn3c2nc2c3c(=O)n(Cc3cccc4ccccc34)c(=O)n2C)c1 | -5 | -53 | -5 | -5 | -7 | 4
O=C(Nc1ccc(F)cc1)c1cn[nH]c1S(=O)(=O)Nc1ccc(F)cc1 | 16 | 4 | 16 | 7 | 11 | 4
Cc1ccc(-c2noc(CNc3ccc(Oc4ccccc4)cc3)n2)cc1 | 30 | 79* | 8 | 1 | 22 | 5
Cc1cc(C)c(NC(=O)CCC(=O)N2CCSc3ccccc32)c(C)c1 | -46 | -5 | -171 | -28 | -34 | -4
Cc1sc(NC(=O)C2(c3ccc(Cl)cc3)CCC2)nc1-c1ccc2c(c1)CCN2C(=O)C1CCCCC1 | 15 | 6 | 31* | 14 | 16 | 2
SMILES | USP17 block | USP8 inh | USP30 inh | OTUD3 inh | USP28 inh | USP10 inh
O=C(Cc1ccccc1F)NCC(=O)Nc1nc2ccccc2[nH]1 | 15 | -18 | 15 | -3 | 3 | 0
O=C(Nc1nccs1)C1c2ccccc2C(=O)N(Cc2ccccc2)C12CCCC2 (centres undefined) | 7 | 69* | 15 | 10 | 1 | 26
O=C(Nc1sc2c(c1C(=O)NCc1cccnc1)CCCC2)c1csnn1 | 49* | -17 | 11 | 16 | 38* | 12
CC(=O)c1cccc(NC(=O)C(=O)c2cn(CC(=O)N3CCOCC3)c3ccccc23)c1 | -1 | -11 | -124 | -83 | -17 | -1
COc1cc(NC(=O)Cc2ccc3c(c2)OCCO3)c(OC)cc1Cl | 28 | 49* | 45* | 8 | 22 | 21
O=C(Nc1ccc(Cn2cncn2)cc1)c1ccc2c(c1)OCO2 | 3 | 8 | 15 | -1 | 45* | -1
O=C(Nc1cccc(S(=O)(=O)NC2=NCCC2)c1)c1cc(-c2ccccc2)n[nH]1 | 39* | 4 | 37* | 9 | 42* | 1
CCN(CC)c1cc(C)c2cc(NC(=O)CCc3ccc(OC)cc3)ccc2n1 | 13 | 54* | 5 | 13 | 46* | 2
Fc1ccc(CNc2cc(-n3ccnc3)ncn2)c(F)c1 | -58 | -103 | -173 | -39 | -12 | -4
COc1ccc(NC(=O)Cn2cc(C(=O)c3ccccc3)c(=O)c3cc4c(cc32)OCCO4)cc1 | -20 | 10 | -33 | -8 | -23 | 11
O=S(=O)(c1ccc(Cl)c(Cl)c1)N1CCN(c2ccnc3cc(Cl)ccc23)CC1 | -18 | -73 | -2 | -3 | -10 | 3
Cc1sc(NC(=O)CN2CCc3ccccc3C2)nc1-c1ccc2c(c1)CCN2C(=O)CC(C)(C)C | -12 | 14 | -34 | -10 | -4 | -3
COc1ccccc1N1CCN(C(=O)c2sc(-c3c(F)cccc3OC)nc2C)CC1 | -14 | -119 | -9 | -3 | 1 | -4
O=c1[nH]c(-c2ccccn2)nc2c1CCN(Cc1cnn(-c3ccccc3)c1)C2 | 55* | -259 | 19 | -4 | -12 | -2
Cc1ccc(C(=O)NCC(=O)Nc2nc3ccccc3[nH]2)c(C)c1 | 57* | -1 | -22 | -5 | 13 | 4
C/C=C(\C)C(=O)C(C)C(O)C(C)C(=O)OC1C=COC=C2CC3(SC)C(=O)N4C5C(=CC=CC5O)C(O)C4(SC)C(=O)N3C21 (centres undefined) | 6 | -18 | -21 | 0 | 0 | -7
COc1cc(NC(=O)Nc2ccc3nc4n(c(=O)c3c2)CCCC4)cc(OC)c1 | -9 | -5 | -23 | -7 | 6 | -7
COC(=O)c1cc(C#N)c(NCc2ccccc2)nc1C | 59* | 4 | 24 | 1 | 18 | 5
Cc1sc(NC(=O)c2ccc3ccccc3n2)nc1-c1ccc(F)cc1 | 35* | 9 | -157 | -18 | -36 | -10
O=C(NC1CCCCC1)c1nc(Cn2cnc3ccccc3c2=O)no1 | 14 | 12 | 0 | 1 | -1 | 3
Cc1cccc(C)c1NC(=O)C1(N(Cc2ccco2)C(=O)c2ccccc2F)CCCCC1 | 14 | 10 | 36* | 11 | 11 | 4
COC(=O)c1cc(S(=O)(=O)NC2CC2)c(C)n1C | -4 | -2 | 16 | 3 | 0 | 0
